Measurements published in PubChem BioAssay (EPA / NIEHS).
Results filed as inconclusive are left out. Calls of active or inactive are those of the source. Rule for the calls: active = hit-call score of the fitted dose curve at least 0.9, where 1 is the maximum; inconclusive = response in the unintended direction; inactive = score below 0.9.

Target: human RAR-related Orphan Receptor gamma (RORg), RORC (gene 6097) (UniProt P51449)
Assay: ATG_RORg_TRANS: Attagene TRANS-FACTORIAL HepG2 Assay for human RAR-related Orphan Receptor gamma (RORg) (AID 2283011)
Outline: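 Transient MRTU transfection of HepG2 (TRANS format, exogenous NR-Gal4 chimera). 24 h dosing. Total RNA → oligo(dT) RT → PCR → 6-FAM labelling → HpaI cut → CE. Gain vs DMSO.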

human RAR-related Orphan Receptor gamma (RORg), RORC (gene 6097), sequence (P51449 whole entry, looked up): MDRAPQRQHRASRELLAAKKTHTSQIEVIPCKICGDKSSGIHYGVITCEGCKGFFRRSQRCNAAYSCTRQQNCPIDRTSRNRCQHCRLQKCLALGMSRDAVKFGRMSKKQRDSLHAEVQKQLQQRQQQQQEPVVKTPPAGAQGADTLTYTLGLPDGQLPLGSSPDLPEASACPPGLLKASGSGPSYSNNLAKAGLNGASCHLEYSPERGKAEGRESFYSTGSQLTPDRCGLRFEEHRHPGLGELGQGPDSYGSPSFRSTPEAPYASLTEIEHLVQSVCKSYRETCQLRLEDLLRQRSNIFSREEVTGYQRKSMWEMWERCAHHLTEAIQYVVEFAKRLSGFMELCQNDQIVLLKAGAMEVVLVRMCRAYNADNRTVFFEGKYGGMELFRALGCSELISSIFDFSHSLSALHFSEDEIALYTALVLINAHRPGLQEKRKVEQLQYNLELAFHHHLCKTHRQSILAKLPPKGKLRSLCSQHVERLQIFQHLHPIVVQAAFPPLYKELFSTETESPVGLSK

| Structure (SMILES) | outcome |
| --- | --- |
| OCC(F)(F)C(F)(F)C(F)(F)C(F)F | inactive |
| Cc1ccc(S(=O)(=O)NCl)cc1 | inactive |
| CCN(Cc1cccc(S(=O)(=O)O)c1)c1ccc(C(=C2C=CC(=[N+](CC)Cc3cccc(S(=O)(=O)O)c3)C=C2)c2ccc(O)cc2S(=O)(=O)[O-])cc1 | inactive |
| Nc1cc(Cl)c(N)c(Cl)c1 | inactive |
| Cc1cccc(N(C)C)c1 | inactive |
| O=C(O)C(F)(F)C(F)(F)OC(F)(F)F | inactive |
| CCCCCCOC(=O)c1ccccc1O | inactive |
| O=S(=O)(O)C(F)(F)C(F)(F)C(F)(F)C(F)(F)C(F)(F)C(F)(F)C(F)(F)F | inactive |
| O=C(O)C(F)(F)C(F)(F)C(F)(F)C(F)(F)F | inactive |
| O=C(O)C(F)(F)C(F)(F)C(F)(F)F | inactive |
| C1COCCN1 | inactive |
| C=CC(F)(F)C(F)(F)C(F)(F)C(F)(F)C(F)(F)C(F)(F)C(F)(F)C(F)(F)C=C | inactive |
| CC(=O)Nc1ccc(N=Nc2cc(C)ccc2O)cc1 | inactive |
| CC(C)(C)c1ccc(OC2CCCCC2O)cc1 (stereo unspecified) | inactive |
| N=C(N)C(F)(F)C(F)(F)C(F)(F)C(F)(F)C(F)(F)C(F)(F)C(F)(F)F | inactive |
| O=C(O)C(F)(F)C(F)(F)C(F)(F)C(F)(F)C(F)(F)C(F)(F)C(F)(F)C(F)(F)Cl | inactive |
| COC(OC(C)=O)c1ccccc1 (stereo unspecified) | inactive |
| O=P(O)(O)OCCC(F)(F)C(F)(F)C(F)(F)C(F)(F)C(F)(F)C(F)(F)F | inactive |
| CCCCCCCOC(=O)c1ccccc1C(=O)OCCCCCCC | inactive |
| [Co] | inactive |
| CCCCCCCCCCCCCCCC[N+](C)(C)Cc1ccccc1 | inactive |
